# Most compounds without a hit are left out; they make up all but 7.4% or so of the library.
# SMN2 splice enh – SMN2 splice variant enhancement | 2.8% of 210,000 active | AID 1458 | Potency, µM (titrated, usually from 46.1 µM), for inactives: at the top dose activity change, positive = activation, hits mostly activators | HEK293 SMN2-luciferase splicing reporter, luminescence, 30-36 h; note: % of control where 0% means no effect; nearly all actives have a fitted effect of over 55% in size
#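 HEK293 cells carry an SMN2 minigene-luciferase reporter in which exon 7 inclusion puts luciferase in frame. Cells were seeded at 2000 cells/well, attached for 10-12 hours, then exposed to compounds for 30-36 hours at 37C before ONE-Glo luminescence.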
# Rab9 promoter act – activates the Rab9 promoter; Potency, µM (series often up to 9.22 µM), for inactives: at the top dose activation, negative = inhibition, hits mostly activators; Huh7 Rab9 promoter-luciferase reporter, luminescence, 24 h; AID 485297; 2.8% of 320,000 active; note: % of control where 0% means no effect; nearly all actives have a fitted effect of over 60% in size
#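 Quantitative HTS format; Huh7 Rab9-luciferase reporter cells (1500/well) receive compound 2 h post-plating, incubate 24 h at 37 °C, then get luciferase reagent for 10 min before luminescence reading.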
# ELG1 genotox – genotoxicity induction in ELG1-luciferase HEK293T cells. HEK293T ELG1-luciferase reporter, luminescence, 16 h. Potency, µM (top dose mostly 46 µM), inactives show at the highest dose activity change, positive = activation, hits mostly activators. 1.3% of 330,000 active. AID 504466; note: % of control where 0% means no effect; nearly all actives have a fitted effect of over 60% in size
#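 Genotoxic stress is detected as increased luminescence from luciferase-tagged ELG1 in HEK293T cells, measured with ONE-Glo after a 16 hr treatment at 37 °C.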
# p53 reactivation – mutant p53 re-activation in reporter cells; Potency, µM (top dose mostly 92.2 µM), for the others: at the top dose activity change, positive = activation, actives largely listed as activators; AID 504706; H1299 p53-A138V BP100-luciferase reporter, luminescence, 24 h; 0.063% of 320,000 active; note: % of control where 0% means no effect; nearly all actives have a fitted effect of over 45% in size
#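 H1299 (p53-null), stable ts p53-A138V + BP100-Luc; 1000 cells/well, Opti-MEM/10% FBS; cpd 4 pt, 1:5; 24 h, 37 deg C, 5% CO2; detection reagent 10 min RT; luminescence.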
# FLuc modulator – firefly luciferase modulation, counter-screen for miR-21 project; P08659; purified FLuc, Km substrates, luminescence inhibition; Potency, µM (titrated, usually from 57.5 µM), without a hit: at the top dose activity change, negative = inhibition, usual class: inhibitors; 6.9% of 360,000 active;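 note: plate controls were vehicle for no effect and reference inhibitor for full effect; nearly all actives have a fitted effect of over 55% in size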
# Target sequence (P08659 whole entry, looked up): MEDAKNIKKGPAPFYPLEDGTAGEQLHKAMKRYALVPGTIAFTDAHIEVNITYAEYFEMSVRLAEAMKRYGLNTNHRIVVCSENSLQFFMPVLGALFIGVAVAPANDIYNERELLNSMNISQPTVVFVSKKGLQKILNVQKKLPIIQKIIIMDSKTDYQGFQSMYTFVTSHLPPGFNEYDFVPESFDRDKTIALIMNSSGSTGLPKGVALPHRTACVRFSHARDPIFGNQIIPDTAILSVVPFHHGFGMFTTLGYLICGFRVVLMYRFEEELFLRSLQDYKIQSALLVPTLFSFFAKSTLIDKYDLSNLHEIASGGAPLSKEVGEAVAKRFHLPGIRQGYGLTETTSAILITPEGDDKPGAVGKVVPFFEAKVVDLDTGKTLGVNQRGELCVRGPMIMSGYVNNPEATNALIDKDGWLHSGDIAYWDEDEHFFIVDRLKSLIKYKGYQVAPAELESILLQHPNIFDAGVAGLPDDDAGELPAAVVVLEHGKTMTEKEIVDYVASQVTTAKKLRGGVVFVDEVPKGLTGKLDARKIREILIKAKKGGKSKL
#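 Purified P. pyralis luciferase, 10 nM final, with Km-level 10 uM D-luciferin and 10 uM ATP in 50 mM Tris acetate pH 7.5, 10 mM Mg acetate, 0.01% Tween-20, 0.05% BSA; 6-point qHTS titration about 60 µM downward; luminescence read.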
# NPC1 prom act – activators of NPC1 promoter; Potency, µM (titrated, usually from 9.22 µM), without a hit: at the top dose activation, usual class: activators; Huh7 NPC1 promoter luciferase reporter, 24 h; 2.4% of 320,000 active; note: % of control where 0% means no effect; nearly all actives have a fitted effect of over 60% in size
#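 NPC1 promoter–luciferase Huh7 cells; 24 h compound; luminescence.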
# An asterisk follows results filed as active; ? = inconclusive; . = not tested or not shown; [ ] = dose if it differs, or a comment. Calls come from the whole dose curve; as a rule, active = well fitted curve in the direction sought with a large enough effect; inconclusive = small, poorly fitted or top-dose-only effect, or another doubt; inactive = no such curve, though single readings can be large; an effect the other way counts as inactive or inconclusive. Potency is the fitted concentration of half-maximal effect.
SMILES,SMN2 splice enh,Rab9 promoter act,ELG1 genotox,p53 reactivation,FLuc modulator,NPC1 prom act
O=C1CCCc2cc(S(=O)(=O)N3CCCC(C(=O)NCc4ccccc4Cl)C3)ccc2N1 (centres undefined),.,.,.,.,0%,.
O=C(c1ccccc1)c1ccc2nc(-c3ccc(NC(=O)c4ccccc4Br)cc3)[nH]c2c1,-30%,8%,-3%,-3%,-14%,0%
CCOC(=O)c1sc(NC(=O)CSc2nccn2C)nc1C,.,?,21µM*,?,?,?
COc1ccc(-c2nnc(SCC(=O)NC3CCCCC3)nc2-c2ccc(OC)cc2)cc1,.,.,.,.,4%,.
Cc1ccc(CN(C(=O)COc2ccc(Cl)c(C)c2)C2CCS(=O)(=O)C2)o1 (centres undefined),9%,.,.,.,-12%,.
COc1ccc(/C=C(/NC(=O)c2ccc(C)cc2)C(=O)N2CCCC2)cc1OC,.,5%,3%,-6%,-2%,-8%
Cc1ccc(NC(=O)c2ccc3c(c2)OCCO3)cc1S(=O)(=O)Nc1cccc(Cl)c1,.,16%,-4%,?,17µM*,13%
CN(C(=O)c1ccno1)c1nnc(-c2ccccn2)s1,-1%,5%,14%,14%,15µM*,12%
O=C(O)c1cc(S(=O)(=O)O)cc(Nc2c3ccccc3nc3ccccc23)c1O,.,-5%,-4%,-14%,8.5µM*,4%
COC(=O)c1ccc(NC(=S)Nc2ccc(O)cc2)cc1,-9%,-4%,1%,0%,-5%,-1%
C=C1C(=O)OC2C1CC/C(C)=C/CCC1(C)OC21 (centres undefined),-13%,.,.,.,.,.
COc1cc(/C=N/Nc2nncc3ccccc23)cc(OC)c1OC,.,?,?,?,8.5µM*,1.6µM*
CS(=O)(=O)N1CCC[C@@]2(CCN(C(c3ccccc3)c3ccccc3)C2)C1,4%,.,.,.,.,.
COc1ccc(OCc2cc(C(=O)N3CCCC(CO)C3)no2)c2ccccc12 (centres undefined),.,4µM*,?,?,8.5µM*,4µM*
O=C1CCCC2=C1C1O[C@](CCCCN3C(=O)c4ccccc4C3=O)(Cc3c1ccc1ccccc31)O2,.,-11%[1.84 µM],.,.,1%[11.5 µM],-2%[1.84 µM]
O=C(COC(=O)c1c(F)cccc1F)c1ccc[nH]1,.,13%,4%,17%,17µM*,4%
CN(Cc1ccccc1)C(=O)CSc1nc2ccccc2n1Cc1ccccc1F,.,.,.,.,0%,.
COc1cc(N=Nc2ccc3ccccc3c2)ccc1O,.,?,12µM*,.,5.4µM*,3.2µM*
Cc1csc2ncc(C(=O)Nc3cccc(C(F)(F)F)c3)c(=O)n12,?,29%,?,8%,1%,22%
CCOc1cc(/C=C(\C#N)c2nc3ccccc3[nH]2)ccc1OC(C)C(=O)O (centres undefined),.,-5%[1.84 µM],0%,11%,27µM*,1%
Cc1ccc(C(=O)NCC(c2ccc3c(c2)OCO3)N2CCN(C)CC2)cc1C (centres undefined),.,.,.,.,0%,.
O=C(Nc1cccc(C(=O)O)c1)/C(=C\c1ccc2c(c1)OCO2)NC(=O)c1ccc(Br)o1,?,?,10%,19%,21µM*,?
C/C(=N\NC(=O)c1cc(C(C)C)[nH]n1)c1ccco1,2.8µM*,2.5µM*,?,?,12µM*,4µM*
C/C(=N\Nc1nc(C)cc(-c2ccccc2)n1)c1ccc(O)cc1,.,-31%,-3%,.,4.3µM*,13%
Cc1ccccc1NCc1nc2ccccc2n1C,.,2µM*,4.1µM*,.,4.3µM*,1.4µM*
SMILES,SMN2 splice enh,Rab9 promoter act,ELG1 genotox,p53 reactivation,FLuc modulator,NPC1 prom act
CCNC(=S)/N=C(\N)Nc1nc(C)c2cc(C)ccc2n1,.,2.8µM*,?,6%,6µM*,3.5µM*
Cc1cc(C)c2c(n1)sc1c(=O)n(CC(=O)c3ccccc3)cnc12,.,?,?,13%,11µM*,?
Cc1nnc(NC(=O)c2ccc(-c3ccc(Cl)cc3)o2)s1,.,8%,4%,9%,-14%,0%
CCCCNC(=O)COC(=O)c1c2c(nc3ccccc13)CCC2,.,-1%,-17%,0%,-12%,-7%
Clc1ccc(COn2c(-c3ccc(Cl)cc3)nc3ccccc32)cc1,-24%,4%,-2%,5%,?,-4%
CSc1ccc(CCNC(=O)CCc2c(C)nc3cc(-c4ccccc4)nn3c2C)cc1,-2%,.,.,.,-5%,.

# Assay outcomes as filed in PubChem BioAssay.
